The assay relates to Vero E6 infected with SARS-CoV-2. The experiment in a line: morphology score (similarity to uninfected cells); higher = more like uninfected cells. The note with it: 24 h.
In the case of `N[C@@H](CSCCCO)C(=O)O` [fudosteine] (10 µM), the morphology score turned out to be 0.0399.
In turn, `O=C1NS(=O)(=O)c2ccccc21` [saccharin] (10 µM) had a morphology score of -0.085.
`O=C1C(CC[S+]([O-])c2ccccc2)C(=O)N(c2ccccc2)N1c1ccccc1` (stereo not given) [sulfinpyrazone] (10 µM) showed a morphology score of 0.0498.
With `CN(CCOc1ccc(CC2SC(=O)NC2=O)cc1)c1ccccn1` (stereo not given) [rosiglitazone] (10 µM), the morphology score came to 0.279.
As for `CCn1c(=O)c(-c2cc[nH]n2)cc2c(C)nc(N)nc21` [voxtalisib] (0.833333 µM), the figure is 0.00591; as for `Cc1cnc(C(=O)N[C@H]2CCCCC/C=C\[C@@H]3C[C@@]3(C(=O)NS(=O)(=O)C3CC3)NC(=O)[C@@H]3C[C@@H](Oc4nc5ccccc5c5ccccc45)CN3C2=O)cn1` [paritaprevir] (10 µM), 0.303; as for `O=C(c1ccccn1)c1cnn2c(-c3ccncc3)ccnc12` [ocinaplon] (10 µM), -0.0527.
As for `CCCCOc1ccc(-c2cncc(C(=O)NCc3cccnc3N3CCOCC3)c2)cc1Cl` (10 µM), the morphology score is -0.147.
`Nc1nccc2c1ncn2C1C=C(CO)C(O)C1O` (stereo not given) [3-deazaneplanocin-A] (10 µM) registered a morphology score of -0.104.
`C[C@@H](Nc1cc(F)cc(F)c1)c1cc(C(=O)N(C)C)cc2c(=O)cc(N3CCOCC3)oc12` (10 µM) displayed a morphology score of -0.225.
As for `CCN(CC)CCNC(=O)COc1ccc(OC)cc1` [mefexamide] (10 µM), the figure is 0.0556; as for `CN[C@@H](C)C(=O)N[C@H](C(=O)N1CCC[C@H]1C(=O)Nc1snnc1-c1ccccc1)C1CCCCC1` (10 µM), -0.0857; as for `Cc1cc([C@@H](C)Nc2ccccc2C(=O)O)c2nc(N3CCOCC3)cc(=O)n2c1` (10 µM), -0.0702.
In turn, `O=c1[nH]c(=O)n([C@H]2C[C@H](O)[C@@H](CO)O2)cc1I` [idoxuridine] (10 µM) returned a morphology score of 0.0252.
As for `CCC1(C2=NCCN2)Cc2ccccc2O1` (stereo not given) [efaroxan] (10 µM), the morphology score came to 0.165.
As for `NC(=S)N/N=C/c1ncccc1N` [triapine] (0.833333 µM), the morphology score was determined as 0.051.
Take `CCOc1cc(OCC)c(C(=O)CCC(=O)O)cc1OCC` [trepibutone] (10 µM): the morphology score is -0.0558.
For the compound `COc1ccc(C2CNC(=O)C2)cc1OC1CCCC1` (stereo not given) [rolipram] (10 µM), the morphology score came to 0.39.
Turning to `Brc1c(NC2=NCCN2)ccc2nccnc12` [brimonidine] (10 µM), the morphology score came to 0.0346.
`CC[C@@H]([C@H](C)O)n1ncn(-c2ccc(N3CCN(c4ccc(OC[C@@H]5CO[C@@](Cn6cncn6)(c6ccc(F)cc6F)C5)cc4)CC3)cc2)c1=O` [posaconazole] (0.833333 µM) displayed a morphology score of 0.204.
In the case of `CCNC(=O)NS(=O)(=O)c1sc(CC(C)C)cc1-c1ccc(Cn2c(-c3ccccc3)nc(OC)c2C=O)cc1` (10 µM), the morphology score was 0.159.
With `CSc1nc(NC2CCCC2)c([N+](=O)[O-])c(NC2CCCC2)n1` (10 µM) the figure was 0.349; with `CC(C)NCC(O)c1ccc([N+](=O)[O-])cc1` (stereo not given) [nifenalol] (10 µM), -0.141; with `O=C(/C=C/c1ccc(O)c(O)c1)O[C@@H]1C[C@](O)(C(=O)O)C[C@@H](O)[C@H]1O` [chlorogenic-acid] (10 µM), 0.0432.
The compound `C[C@H]1c2cccc(O)c2C(=O)C2=C(O)[C@]3(O)C(=O)C(C(N)=O)=C(O)[C@@H](N(C)C)[C@@H]3[C@@H](O)[C@@H]21` [doxycycline] (10 µM) yielded a morphology score of 0.0783.
With `COc1cc2c(Oc3ccc(NC(=O)C4(C(=O)Nc5ccc(F)cc5)CC4)cc3F)ccnc2cc1OCCCN1CCOCC1` [foretinib] (10 µM) the figure was 0.152; with `COc1ccc(CC(=O)NC(/N=C(\NC#N)Nc2cccc3ncccc23)C(C)(C)C)cc1OC` (stereo not given) (10 µM), 0.297.
The compound `COc1ccccc1OCC(O)CNC(C)C` (stereo not given) [moprolol] (10 µM) came in with a morphology score of 0.0947.
Compound `CN1CCN(c2c(F)cc3c(=O)c(C(=O)O)cn4c3c2SCC4)CC1` [rufloxacin] (10 µM) returned a morphology score of 0.0805.
`COC(=O)[C@@H]1[C@H]2C[C@H]3c4[nH]c5ccccc5c4CCN3C[C@@H]2CC[C@@H]1O` [yohimbine] (10 µM) yielded a morphology score of 0.0665.
In turn, `COc1ccc(CNC(=O)Nc2ncc([N+](=O)[O-])s2)cc1` (10 µM) yielded a morphology score of -0.141.
As for `O=[N+]([O-])c1ncc[nH]1` [azomycin-(2-nitroimidazole)] (10 µM), the figure is -0.138; as for `COc1ccc(/C=C/C(=O)/C=C(O)/C=C/c2ccc(OC)c(OC)c2)cc1OC` (10 µM), 0.335.
The compound `CC(=O)OC[C@H](N)C(=O)O` [O-acetyl-L-serine] (10 µM) came in with a morphology score of 0.0719.
Take `CN1C(=O)CCS(=O)(=O)C1c1ccc(Cl)cc1` (stereo not given) [chlormezanone] (10 µM): the morphology score was -0.0968.
Consider `C=C1C(=O)O[C@@H]2[C@H]3O[C@]3(C)CC/C=C(\C)CC[C@@H]12` [parthenolide-(alternate-stereo)] (0.833333 µM), for which the morphology score is 0.111.
`Cc1cc(N2CCN([C@@H]3CN[C@H](C(=O)N4CCSC4)C3)CC2)n(-c2ccccc2)n1` [teneligliptin] (10 µM) returned a morphology score of 0.062.
With `CC(C)C[C@@H](C(=O)N[C@H](C(=O)OC1CCCC1)c1ccccc1)[C@H](O)C(=O)NO` [tosedostat] (10 µM) the figure was 0.243; with `CCOC(=O)c1ccc(N2NC(=O)/C(=C/c3ccc([N+](=O)[O-])o3)C2=O)cc1` (10 µM), 0.149.
In the case of `CCN(c1cc(-c2ccc(CN3CCOCC3)cc2)cc(C(=O)NCc2c(C)cc(C)[nH]c2=O)c1C)C1CCOCC1` [tazemetostat] (10 µM), the morphology score was 0.0658.

(Values after the supplement of paper PMC13380429.)
